The list is not random: actives were taken first. Their share in the collection is about 19%.
DT40 TDP1 CPT = DT40-hTDP1 cell growth loss with CPT; 12% of 420,000 active; Potency, µM (series often up to 46.2 µM), hits mostly inhibitors; chicken DT40 Tdp1-/-;hTDP1 cells + 20 nM CPT, ATP luminescence, 48 h; also: nearly all actives have a fitted effect of over 55% in size
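Chicken DT40 Tdp1-/- cells complemented with human TDP1, 400 cells/well, exposed to compounds plus 20 nM camptothecin for at least 48 h at 37 C; viability read as ATP content by CellTiter-Glo luminescence.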
HepG2 tox = HepG2 cytotoxicity, counter-screen for TGF-b inhibitors | 0.76% of 410,000 active | Potency, µM (top dose mostly 46.1 µM), actives largely listed as cytotoxic | HepG2 CAGA-GFP viability, ATP luminescence, 18 h
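HepG2 CAGA-GFP cells (1000/well, DMEM with 1% FBS) received compound, then TGF-beta at 500 pg/mL final, and were incubated 18 hours at 37 degrees C. Viability was read by CellTiter-Glo luminescence. Media-only wells were set as complete cell-killing and DMSO as no toxicity.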
TDP1 block = inhibitors of human tyrosyl-DNA phosphodiesterase TDP1. AID 485290. Potency, µM (highest dose often 130 µM), hits mostly inhibitors. Q9NUW8. 0.28% of 350,000 active. recombinant TDP1, AlphaScreen DNA substrate cleavage; also: nearly all actives have a fitted effect of over 40% in size
Target sequence (Q9NUW8 whole entry, looked up): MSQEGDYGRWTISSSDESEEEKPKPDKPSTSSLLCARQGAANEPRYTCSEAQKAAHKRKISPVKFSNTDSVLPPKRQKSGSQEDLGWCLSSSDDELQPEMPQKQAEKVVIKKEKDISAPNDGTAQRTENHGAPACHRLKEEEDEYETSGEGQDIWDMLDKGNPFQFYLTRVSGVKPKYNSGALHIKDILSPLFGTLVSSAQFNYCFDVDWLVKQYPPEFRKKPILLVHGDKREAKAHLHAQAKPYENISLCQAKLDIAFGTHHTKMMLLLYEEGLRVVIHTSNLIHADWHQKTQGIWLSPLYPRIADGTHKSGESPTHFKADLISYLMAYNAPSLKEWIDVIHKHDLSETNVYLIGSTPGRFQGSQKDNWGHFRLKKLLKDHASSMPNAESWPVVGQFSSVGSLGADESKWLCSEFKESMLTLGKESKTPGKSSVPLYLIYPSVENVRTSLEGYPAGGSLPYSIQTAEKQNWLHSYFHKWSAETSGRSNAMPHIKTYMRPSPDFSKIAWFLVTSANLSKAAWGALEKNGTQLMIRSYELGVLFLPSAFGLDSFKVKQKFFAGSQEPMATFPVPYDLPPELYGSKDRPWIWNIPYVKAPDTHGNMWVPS
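Compounds were preincubated with Tdp1 (1 nM final) for 15 min at room temperature before substrate (15 nM final) started a 5 min reaction; beads (10 ug/ml final) were then added for 10 min before AlphaScreen detection.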
TGFb SMAD3 inh = blocks TGF-b signaling. HepG2 CAGA-GFP TGF-b/SMAD3 reporter, GFP fluorescence, 18 h; TGF-beta stimulated, 500 pg/mL final. Potency, µM (titrated, usually from 46.1 µM), hits mostly inhibitors. 1.2% of 410,000 active; also: nearly all actives have a fitted effect of over 65% in size
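GFP signal (ex488/em500-530) from TGF-beta-stimulated HEPG2 CAGA-GFP cells, 500 pg/mL final, 18 h at 37 degrees C in DMEM plus 1% FBS, normalized to unstimulated and DMSO-stimulated controls.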
DT40 TDP1 no CPT = qHTS for Inhibitors of human tyrosyl-DNA phosphodiesterase 1 (TDP1): qHTS in cells in absence of CPT | 15% of 420,000 active | AID 686978, 2013 | DT40 Tdp1-/- hTDP1 cells, no CPT, ATP luminescence, 48 h | Potency, µM (titrated, usually from 46.2 µM), actives largely listed as inhibitors; also: nearly all actives have a fitted effect of over 55% in size
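No-CPT arm: Tdp1-/-;hTDP1 DT40 cells (400/well) plus compounds, incubated ≥48 hr at 37 °C. Readout CellTiter-Glo luminescence.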
IL1B secr inh = blocks inflammasome-driven IL-1 beta release | THP-1 LPS/ATP IL-1B secretion, AlphaLISA, 16 h; stronger effect = lower value | activity change, % at 57.5 µM | 4.7% of 360,000 active | AID 743279; in the data active = activity change below about -50%; inconclusive = mostly about -30% to -49%
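Secreted IL-1B measured by AlphaLISA bead assay after 16 h compound exposure of THP-1 cells; compounds (final up to 57.5 uM) added 1 h before LPS (250 ng/mL) and ATP (1.25 mM) stimulation; lower signal means less secretion.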
Hits are given with their value; i = inactive; ? = inconclusive; nt = no result given; ! = not confirmed by another sample; [ ] = dose if it differs, or a comment. Unless noted, calls follow the shape of the dose curve; as a rule, active = well fitted curve in the direction sought with a large enough effect; inconclusive = small, poorly fitted or top-dose-only effect, or another doubt; inactive = no such curve, though single readings can be large; an effect the other way counts as inactive or inconclusive.

SMILES	DT40 TDP1 CPT	HepG2 tox	TDP1 block	TGFb SMAD3 inh	DT40 TDP1 no CPT	IL1B secr inh
COc1cc(C2NC(=O)NC(O)(C(F)(F)F)C2C(C)=O)cc(OC)c1OC (centres undefined)	i	i	i	i	i	i
CCCCN1C(=O)C(O)(CC(=O)c2ccc(C)cc2C)c2cc(Br)ccc21 (centres undefined)	16µM	i	nt	?	16µM	nt
CCC(C)c1ccc(C(CC)NC(=O)C2CCCO2)cc1 (centres undefined)	23µM	i	nt	i	?	i
COc1cccc(C#Cc2c(CO)[nH]c3ccccc23)c1	18.4µM	i	i	i	?	i
O=C(CSc1ncnc2c1cnn2-c1ccccc1)NCC1CCCO1 (centres undefined)	?	i	i	i	?	i
OC1CCCN(CC(O)COc2ccc(-c3ccccc3)cc2)C1 (centres undefined)	?	i	nt	i	23µM	i
CC(C)CN1C(=O)c2ccc(C(=O)Nc3ccc(OCC(=O)O)cc3)cc2C1=O	i	i	nt	i	i	i
Cn1ccnc1C1CCCCN1C(=O)CN1Cc2ccccc2OC(c2ccccc2F)C1 (centres undefined)	i[9.04 µM]	nt	nt	nt	?	nt
Cc1cccc(N2CCN(C(=O)C3CCN(C(=O)c4cc5sccc5n4C)CC3)CC2)c1C	12µM	i	i	11µM	8.2µM	nt
O=C(Nc1ccc(S(=O)(=O)N2CCCC2)cc1)c1ccc(Cl)nc1	?	i	nt	i	?	i
CC(C)N(C(=O)[C@H]1C[C@H](CC(=O)NCc2ccco2)C(=O)N2CCc3c([nH]c4cc(-c5ccco5)ccc34)[C@]12C)C(C)C	?	i	i	?	?	?
O=C(Nc1cccc(NC(=O)c2ccc(Cl)cc2Cl)c1)c1cccnc1	?	i	nt	i	?	-54
O=C(Nc1ccc(N2CCCC2)cc1)c1cccc(Cl)c1Cl	?	i	i	i	16.4µM	i
COc1ccc(CN2CCN(Cc3c[nH]c4ccccc34)CC2CCO)c(F)c1 (centres undefined)	4.6µM	i	i	i	8.2µM	?
COc1cccc(NS(=O)(=O)c2ccc3[nH]cc(C(=O)NC4CC4)c(=O)c3c2)c1	i	i	i	?	?	i
CCn1c(C)cc(C(=O)COC(=O)c2cccnc2SC)c1C	16µM	i	i	i	?	i
CCOc1cc(CNC(=O)C(NS(=O)(=O)c2cccs2)C(C)C)cc(OCC)c1OCC (centres undefined)	i	i	i	i	i	nt
CCOC(=O)c1c(C)[nH]c(C)c1C(=O)Cn1nnc(-c2ccccc2C)n1	14.6µM	i	i	i	?	i
Cc1cc(/C=C(\C#N)C(=O)Nc2ccccc2F)c(C)[nH]1	i	i	i	i	i	i
CCOC(=O)c1cnc2ccc(OC)cc2c1NCCc1ccc(OC)c(OC)c1	6.51µM	i	i	15.8µM!	7.31µM	-90.1
CN(NC(=O)c1cccc(Cl)c1)c1nc(-c2ccccc2)nnc1C(F)(F)F	18µM	i	i	?	12µM	i
CC#N	nt	nt	i	nt	nt	nt
COCC(=O)N1CCC[C@@]2(CCN(c3ccncc3)C2)C1	i	nt	nt	nt	i	nt
O=C(NC(=S)N1CCN(c2ccc([N+](=O)[O-])cc2Cl)CC1)c1ccco1	20.6µM	i	i	?	16.4µM	i
CCN(CC)CCn1c(C)nc2ccccc21	i	i	i	i	i	i
SMILES	DT40 TDP1 CPT	HepG2 tox	TDP1 block	TGFb SMAD3 inh	DT40 TDP1 no CPT	IL1B secr inh
NS(=O)(=O)c1ccc(CCNC(=O)Cn2c(-c3cccs3)cc3ccccc32)cc1	i	i	i	?	?	nt
CCc1ccc(NC(=O)CSc2cn(CC(=O)N3CCOCC3)c3ccccc23)cc1	i	i	i	i	?	nt
O=C(CNC(=O)c1ccccc1)OCC(=O)c1cccs1	i	i	i	i	i	i
CC(=O)OC[C@@H]1O[C@@H](O/N=C2/C[C@@H](O)[C@@H](O)[C@@H]3[C@@H]4C(=O)N([C@@H](C)c5ccccc5)C(=O)[C@H]4CC[C@H]23)[C@H](OC(C)=O)[C@H](OC(C)=O)[C@@H]1OC(C)=O	nt	nt	i[21 µM]	nt	nt	nt
CC(=O)Nc1ccc(NC(=O)CSc2ncc(C(=O)Nc3ccc(F)cc3)c(=O)n2C)cc1	18.4µM	i	i	i	20.6µM	-59.0
CC(=O)N1CCc2c(sc3c2c(=O)n(-c2ccccc2)c(=O)n3CC(=O)Nc2ccccc2C)C1	i	i	i	i	i	nt
COc1ccc(NC(=O)CCc2c(C)nn(-c3ccc(N4CCCCC4)nn3)c2C)cc1Cl	?	i	i	?	?	nt
O=C(NCc1ccc(C(F)(F)F)cc1)C12CN(Cc3ccccc3)CC1C(c1cccc([N+](=O)[O-])c1)=NO2 (centres undefined)	i	i	i	i	16µM	i
COc1ccc(CNc2ncncc2-c2ccoc2)c(OC)c1	23µM	nt	nt	nt	?	nt
O=C(c1sccc1Cl)N1CCN(Cc2ccc3c(c2)OCO3)CC1	i	i	i	?	?	-81
COc1ccccc1N(Cc1ccccc1)S(=O)(=O)c1cccc(C(=O)Nc2cc(C)ccn2)c1	?	i	i	i	26µM	?
O=C1CC(N2CCOCC2)=NN1c1ccc([N+](=O)[O-])cc1	?	i	nt	i	26µM	i
CCC(=O)N1N=C(c2ccc(C)cc2)CC1c1ccco1 (centres undefined)	21µM	i	i	i	13µM	?
Cc1cccc(-c2cnc(C(O)Cc3ccccc3)[nH]2)c1 (centres undefined)	16µM	i	nt	i	?	i
COc1ccc(CN(C(=O)c2cc(=O)c3ccccc3o2)C2CCS(=O)(=O)C2)cc1 (centres undefined)	i	i	i	i	i	i
c1ccc(-c2sc3ccccc3c2-c2ccc(OCCN3CCCC3)cc2)cc1	21µM	11µM	i	?	15µM	?
Cc1ccc(C)c(N(C)C(=O)CCNC(=O)Cn2cnc3ccccc3c2=O)c1	?	i	i[12.3 µM]	i	?	nt
COC(=O)/C(=C\Nc1ccc(Oc2ccc(F)cc2F)nc1)NC(=O)c1ccccc1	i	i	i	i	i	i
CCS(=O)c1ccccc1C(=O)OCC(=O)Nc1cccc(S(=O)(=O)N2CCCCC2)c1 (centres undefined)	12µM	i	i	?	5.8µM	i
Cc1cc(O)c(C(C)C)cc1NC(=S)Nc1cc(C(C)C)c(O)cc1C	?	i	nt	10µM	?	-55
CCOC(=O)CC1=NN(c2ccccc2)C(=O)/C1=C\c1ccc(OC)cc1OC	i	i	i	?	i	i
Cc1c(NC(=O)c2ccc(OC(C)C)cc2)cccc1-c1nc2ncccc2o1	?	i	i[2.28 µM]	i	?	nt
